Growth inhibition, inhibition and outcome data for 19 molecules are collected here from PubChem BioAssay.

Assay [1] in a line: antimalarial activity against Dd2 strain (AID 2302;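 active means growth inhibition above 50% at the single 2 µM test dose, taken to imply half-maximal potency below 2 µM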;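 further: 0% = DMSO untreated growth and 100% = chloroquine plus artemisinin killed control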). Particulars: P. falciparum Dd2 in RBCs, LDH growth readout, 72 h; at 2 µM; stronger effect = higher value.
Assay [2] can be described thus: human hepatoma cell viability loss – ATP luminescence, cytotoxicity control for P. falciparum antimalarial project, primary screen (AID 2303;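 active means inhibition above 50%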;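 further: 0% = DMSO wells and 100% = digitonin-killed cells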). As to conditions: HepG2 viability, 24-48 h, at 10 µM, stronger effect = higher value.
Assay [3] has as its target L-lactate dehydrogenase (Plasmodium falciparum (isolate CDC / Honduras)) (UniProt Q27743). Description: PfLDH activity inhibition – cell lysate, 3D7 strain, counter-screen for P. falciparum growth inhibition project (AID 2304).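 Further: 0% = vehicle and 100% = reference inhibitor.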 As to conditions: P. falciparum 3D7 crude extract, LDH APAD/NBT absorbance; at 2 µM; stronger effect = higher value.
The nature of assay [4]: inhibition of 3D7 malaria parasite growth – strain 3D7 (AID 2306).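 Further: 0% = DMSO wells and 100% = chloroquine plus artemisinin control wells.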 Particulars: P. falciparum 3D7 erythrocytic growth, LDH absorbance, 72 h; at 2 µM; stronger effect = higher value.
Assay [5] concerns the target Calcium-dependent protein kinase 1 (Plasmodium falciparum (isolate 3D7)) (UniProt P62344). The assay can be described thus: PfCDPK1 kinase inhibitors, biochemical, TCAMS library (AID 1159585; cut-off not given, nearly all actives have IC50 up to about 0.98 µM;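 further: inhibitors leave more ATP so luminescence rises with inhibition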). Particulars: recombinant PfCDPK1, Kinase-Glo ATP depletion luminescence. A general note: Kinase-Glo reads ATP consumption through a luciferase reaction.
The target of assay [6] is Plasmodium falciparum protein kinase 6 (PK6, PF3D7_1337100) (UniProt Q8IDW1). The assay can be described thus: PfPK6 kinase inhibitors, biochemical, TCAMS library (AID 1159586). Particulars: recombinant PfPK6, Kinase-Glo ATP depletion luminescence.
Sequence of Plasmodium falciparum protein kinase 6 (PK6, PF3D7_1337100) (Q8IDW1 1-305): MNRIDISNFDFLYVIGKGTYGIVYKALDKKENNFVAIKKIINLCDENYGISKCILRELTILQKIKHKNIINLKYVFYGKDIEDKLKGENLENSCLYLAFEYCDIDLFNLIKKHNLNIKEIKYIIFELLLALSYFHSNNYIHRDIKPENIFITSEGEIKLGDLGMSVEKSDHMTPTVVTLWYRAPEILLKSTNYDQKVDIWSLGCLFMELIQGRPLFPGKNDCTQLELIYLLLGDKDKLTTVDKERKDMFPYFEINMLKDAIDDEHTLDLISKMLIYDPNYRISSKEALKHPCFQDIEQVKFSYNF
In assay [7] the target is Protein kinase 7 (PK7), Plasmodium falciparum 3D7 (PF3D7_0213400) (UniProt Q7YTF7). The assay can be described thus: inhibition of Plasmodium PK7 catalytic activity – biochemical, TCAMS antimalarial set, Kinase-Glo luminescence (AID 1159587). As to conditions: recombinant PfPK7, Kinase-Glo ATP depletion luminescence.
Sequence of Protein kinase 7 (PK7), Plasmodium falciparum 3D7 (PF3D7_0213400) (Q7YTF7 1-343): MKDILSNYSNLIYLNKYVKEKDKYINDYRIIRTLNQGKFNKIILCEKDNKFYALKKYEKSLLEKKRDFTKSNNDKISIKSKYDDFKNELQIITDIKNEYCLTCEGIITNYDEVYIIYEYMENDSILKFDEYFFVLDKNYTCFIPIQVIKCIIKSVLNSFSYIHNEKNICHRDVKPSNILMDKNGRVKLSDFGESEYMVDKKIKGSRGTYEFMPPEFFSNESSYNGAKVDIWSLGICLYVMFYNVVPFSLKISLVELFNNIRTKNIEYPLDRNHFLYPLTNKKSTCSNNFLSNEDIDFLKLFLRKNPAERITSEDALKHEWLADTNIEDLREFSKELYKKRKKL
For assay [8], the target named is Calcium-dependent protein kinase 4 (Plasmodium falciparum (isolate 3D7)) (UniProt Q8IBS5). The assay can be described thus: PfCDPK4 kinase inhibitors, biochemical, TCAMS library (AID 1159588; cut-off not given, nearly all actives have IC50 up to about 0.91 µM). As to conditions: recombinant PfCDPK4, Kinase-Glo ATP depletion luminescence.
Sequence of Calcium-dependent protein kinase 4 (Plasmodium falciparum (isolate 3D7)) (Q8IBS5 whole entry, looked up): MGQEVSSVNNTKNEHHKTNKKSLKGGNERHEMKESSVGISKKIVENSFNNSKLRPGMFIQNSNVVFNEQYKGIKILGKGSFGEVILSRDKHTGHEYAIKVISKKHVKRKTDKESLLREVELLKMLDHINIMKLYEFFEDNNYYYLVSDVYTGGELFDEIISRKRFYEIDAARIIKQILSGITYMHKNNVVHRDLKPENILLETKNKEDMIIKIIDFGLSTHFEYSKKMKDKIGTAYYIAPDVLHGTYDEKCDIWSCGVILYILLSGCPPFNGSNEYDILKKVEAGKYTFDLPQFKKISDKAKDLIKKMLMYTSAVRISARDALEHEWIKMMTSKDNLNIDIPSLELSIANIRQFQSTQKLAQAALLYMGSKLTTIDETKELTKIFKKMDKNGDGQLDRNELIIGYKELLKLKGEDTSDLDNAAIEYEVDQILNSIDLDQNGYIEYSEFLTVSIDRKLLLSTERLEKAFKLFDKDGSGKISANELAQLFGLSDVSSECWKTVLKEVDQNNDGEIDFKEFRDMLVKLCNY

Several values for one entry are separate records, joined by “and”; a condition that tells them apart may be missing. Identical values can stand only once. A number with no mark means an inactive call. For some assays here: Entries with a potency or affinity are not part of this list. Activity calls are given as the source filed them. Unless noted, how the calls were made is not given here.

Sequence of L-lactate dehydrogenase (Plasmodium falciparum (isolate CDC / Honduras)) (Q27743 whole entry, looked up): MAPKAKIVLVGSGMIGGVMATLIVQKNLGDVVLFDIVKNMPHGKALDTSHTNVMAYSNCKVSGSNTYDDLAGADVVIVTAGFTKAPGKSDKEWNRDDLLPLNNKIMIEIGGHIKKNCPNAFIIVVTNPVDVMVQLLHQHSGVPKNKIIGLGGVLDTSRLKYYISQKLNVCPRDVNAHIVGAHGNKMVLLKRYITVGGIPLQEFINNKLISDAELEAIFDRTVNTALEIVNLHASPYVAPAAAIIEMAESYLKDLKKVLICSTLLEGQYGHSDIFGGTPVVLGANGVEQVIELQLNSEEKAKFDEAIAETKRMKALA
Sequence of Calcium-dependent protein kinase 1 (Plasmodium falciparum (isolate 3D7)) (P62344 whole entry, looked up): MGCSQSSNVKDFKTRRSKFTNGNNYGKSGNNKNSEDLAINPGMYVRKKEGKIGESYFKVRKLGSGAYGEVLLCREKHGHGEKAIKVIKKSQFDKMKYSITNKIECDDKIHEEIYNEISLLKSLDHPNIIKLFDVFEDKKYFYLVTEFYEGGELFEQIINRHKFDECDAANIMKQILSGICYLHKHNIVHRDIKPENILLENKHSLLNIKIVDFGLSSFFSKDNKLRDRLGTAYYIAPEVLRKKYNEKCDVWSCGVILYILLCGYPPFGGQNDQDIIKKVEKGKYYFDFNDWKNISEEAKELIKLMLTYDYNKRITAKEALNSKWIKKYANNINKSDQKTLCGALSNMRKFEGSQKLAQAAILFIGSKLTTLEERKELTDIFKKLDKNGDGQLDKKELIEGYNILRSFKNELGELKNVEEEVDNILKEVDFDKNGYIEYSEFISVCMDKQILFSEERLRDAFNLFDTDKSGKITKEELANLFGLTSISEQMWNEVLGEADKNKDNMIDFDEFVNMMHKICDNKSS

For the molecule `O=[N+]([O-])c1ccc(Oc2c(Cl)cc(S(=O)(=O)N3CCC(CN4CCC(c5c[nH]c6ccccc56)CC4)CC3)cc2Cl)c(Cl)c1`, the results for the growth inhibition in assay [1] and in assay [4] were 83% (active) and 100% (active), respectively. In addition, the inhibition (commonly the relative decrease from the control value, in per cent) is 43% in assay [2] and -1% in assay [3]. For the same molecule, the result in assay [5], in assay [6], in assay [7] and in assay [8] was inactive.

For `Cc1ccc(C2(O)C[C@H]3CC[C@@H](C2)N3C)cc1` (some centres not stated), the figures for the growth inhibition in assay [1] and in assay [4] were 16% and 92% (active), respectively. For the same molecule, the figures for the inhibition in assay [2] and in assay [3] were -6% and -4%, respectively. Also, the result in assay [5], in assay [6], in assay [7] and in assay [8] was inactive.

In the case of `Cc1csc(-c2ccc3[nH]cc(C4=CCN(C)CC4)c3c2)n1`, the growth inhibition in assay [1] is 78% (active); in assay [4], 93% (active). The inhibition in assay [2] is 10%; in assay [3], -3%. The result in assay [5], in assay [6], in assay [7] and in assay [8] was inactive.

With `Cc1ccc(CC(C)NCC(O)c2cccc(Cl)c2)cc1` (configuration not stated), the growth inhibition in assay [1] is 64% (active); in assay [4] it was 93% (active). Further, the inhibition in assay [2] was -4%; in assay [3], -1%. The outcome in assay [5], in assay [6], in assay [7] and in assay [8] was inactive.

`COc1ccc(N(c2nc(-c3cc(Cl)ccc3Cl)cs2)C2CCNCC2)cc1`: the figures for the growth inhibition in assay [1] and in assay [4] were 4% and 91% (active), respectively. In addition, the inhibition in assay [2] is 17%; in assay [3], -2%. In addition, the result in assay [5], in assay [6], in assay [7] and in assay [8] was inactive.

As for `Cc1[nH]c2cc(Cl)ccc2c1C1=CCN(CCN2CCOc3c(Br)cccc3C2=O)CC1`, the values for the growth inhibition in assay [1] and in assay [4] were 58% (active) and 90% (active), respectively. The results for the inhibition in assay [2] and in assay [3] were 1% and 4%, respectively. Further, the outcome in assay [5], in assay [6], in assay [7] and in assay [8] was inactive.

As for `O=C(COc1ccc(Cl)cc1)N1CCC(CN2CCC(c3c[nH]c4ccccc34)CC2)CC1`, the growth inhibition in assay [1] is 13%; in assay [4], 89% (active). Moreover, the inhibition was 48% in assay [2] and 1% in assay [3]. The outcome in assay [5], in assay [6], in assay [7] and in assay [8] was inactive.

In the case of `O=C(NC1CCC(CN2CCC(c3c[nH]c4ccccc34)CC2)CC1)C1(O)c2ccccc2-c2ccccc21` (configuration not stated), the figures for the growth inhibition in assay [1] and in assay [4] were 46% and 85% (active), respectively. Besides, the inhibition in assay [2] is 22%; in assay [3], -4%. The outcome in assay [5], in assay [6], in assay [7] and in assay [8] was inactive.

On to `CC(=O)C1(c2ccccc2)CCN(CCC(NC(=O)c2cc(C(F)(F)F)cc(C(F)(F)F)c2)c2ccc(Cl)c(Cl)c2)CC1` (configuration not stated), for which the growth inhibition in assay [1] is 82% (active); in assay [4] it was 91% (active). The inhibition was 9% in assay [2] and 2% in assay [3]. The outcome in assay [5], in assay [6], in assay [7] and in assay [8] was inactive.

Take `Cn1nc(-c2ccc(S(=O)(=O)NC3CCC(CN4CCC(c5c[nH]c6ccccc56)CC4)CC3)s2)cc1C(F)(F)F` (configuration not stated): the growth inhibition in assay [1] was 29% and 24%; in assay [4], 98% (active) and 96% (active). The inhibition was 35% and 38% in assay [2]; -2% and 9% in assay [3]. Also, the result in assay [5], in assay [6], in assay [7] and in assay [8] was inactive.

On to `CC(C)C[C@H](Nc1ccc(C#N)c2ccccc12)C(=O)N[C@@H]1CCCc2ccccc21`, for which the results for the growth inhibition in assay [1] and in assay [4] were 100% (active) and 99% (active), respectively. For the same molecule, the inhibition in assay [2] was 38%; in assay [3] it was 10%. The outcome in assay [5], in assay [6], in assay [7] and in assay [8] was inactive.

With `CCCCC/C=C/C(=O)NC1CCC(CN2CCC(c3c[nH]c4ccccc34)CC2)CC1` (configuration not stated), the growth inhibition is 11% in assay [1] and 87% (active) in assay [4]. Besides, the values for the inhibition in assay [2] and in assay [3] were 19% and -1%, respectively. Further, the outcome in assay [5], in assay [6], in assay [7] and in assay [8] was inactive.

As to `O=C(/C=C/c1ccc(Cl)c(Cl)c1)NC1CCC(N2CCC(c3c[nH]c4ccc(O)cc34)CC2)CC1` (configuration not stated), the growth inhibition was 16% in assay [1] and 97% (active) in assay [4]. Moreover, the inhibition in assay [2] was 10%; in assay [3], -9%. Moreover, the result in assay [5], in assay [6], in assay [7] and in assay [8] was inactive.

Regarding `CC(=O)N(Cc1ccccc1-c1ccc(CNCCc2ccccc2)cc1)C1CCN(Cc2ccccc2)CC1`, the growth inhibition was 85% (active) in assay [1] and 101% (active) in assay [4]. For the same molecule, the inhibition in assay [2] was 24%; in assay [3] it was 3%. The outcome in assay [5], in assay [6], in assay [7] and in assay [8] was inactive.

For the molecule `O=C(/C=C/c1ccc(Cl)c(Cl)c1)NC1CCC(CN2CCC(c3c[nH]c4ccc(O)cc34)CC2)CC1` (configuration not stated), the growth inhibition in assay [1] was 99% (active) and 101% (active); in assay [4], 100% (active) and 101% (active). Further, the inhibition in assay [2] is 38% and 35%; in assay [3] it was -1% and 6%. In addition, the result in assay [5], in assay [6], in assay [7] and in assay [8] was inactive.

In the case of `CC[C@H]1CN2CC[C@@H]1C[C@H]2[C@H](O)c1cc(N2CCC(O)CC2)nc2ccc(OC)cc12`, the values for the growth inhibition in assay [1] and in assay [4] were 92% (active) and 99% (active), respectively. Moreover, the inhibition in assay [2] is 15%; in assay [3], 3%. Further, the result in assay [5], in assay [6], in assay [7] and in assay [8] was inactive.

With `COc1ccc(CC(C)NCC(O)c2cccc(Cl)c2F)cc1` (configuration not stated), the growth inhibition in assay [1] is 59% (active); in assay [4], 88% (active). Further, the inhibition is 3% in assay [2] and -6% in assay [3]. For the same molecule, the outcome in assay [5], in assay [6], in assay [7] and in assay [8] was inactive.

In the case of `CC[C@H]1CN2CCc3cc(OC)c(OC)cc3[C@@H]2C[C@@H]1C[C@H]1NCCc2c1cc(OC)c(O)c2I`, the growth inhibition in assay [1] and in assay [4] was 101% (active) throughout. Also, the inhibition is 54% (active) in assay [2] and -4% in assay [3]. In addition, the outcome in assay [5], in assay [6], in assay [7] and in assay [8] was inactive.

With `CC(C)N(C)C(=O)n1cnc(S(=O)(=O)C2C[C@@H]3CC[C@H]2C3)n1` (some centres not stated), the growth inhibition in assay [1] was 96% (active); in assay [4], 97% (active). Moreover, the inhibition in assay [2] was 26%; in assay [3], 6%. Also, the result in assay [5], in assay [6], in assay [7] and in assay [8] was inactive.
